Test results as given in PubChem BioAssay AID743314 (Broad Institute, 2014).
Potency and affinity values are given separately. Records with an inconclusive call do not appear. Active and inactive are the calls of the source.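 The calls were made as follows: active = fitted half-maximal concentration no higher than twice the top tested dose, in every repeat run; inconclusive = repeat runs disagree, poor fit, or flat partial inhibition; inactive = the rest.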

The compounds below were run against Endoplasmic reticulum aminopeptidase 1 (Homo sapiens) (UniProt Q9NZ08) (assay: inhibition of human ERAP1 enzyme activity – biochemical, cherry-pick, set 2, plate reader, dose response (AID 743314;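 also: 0% = neutral control wells and -100% = L-leucinethiol positive control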)). Conditions: Recombinant ERAP1, Leu-AMC fluorescence, 60 min; series mostly up to 11 µM; activity change, negative = inhibition: at the top concentration.
Endoplasmic reticulum aminopeptidase 1 (Homo sapiens), sequence (Q9NZ08 whole entry, looked up): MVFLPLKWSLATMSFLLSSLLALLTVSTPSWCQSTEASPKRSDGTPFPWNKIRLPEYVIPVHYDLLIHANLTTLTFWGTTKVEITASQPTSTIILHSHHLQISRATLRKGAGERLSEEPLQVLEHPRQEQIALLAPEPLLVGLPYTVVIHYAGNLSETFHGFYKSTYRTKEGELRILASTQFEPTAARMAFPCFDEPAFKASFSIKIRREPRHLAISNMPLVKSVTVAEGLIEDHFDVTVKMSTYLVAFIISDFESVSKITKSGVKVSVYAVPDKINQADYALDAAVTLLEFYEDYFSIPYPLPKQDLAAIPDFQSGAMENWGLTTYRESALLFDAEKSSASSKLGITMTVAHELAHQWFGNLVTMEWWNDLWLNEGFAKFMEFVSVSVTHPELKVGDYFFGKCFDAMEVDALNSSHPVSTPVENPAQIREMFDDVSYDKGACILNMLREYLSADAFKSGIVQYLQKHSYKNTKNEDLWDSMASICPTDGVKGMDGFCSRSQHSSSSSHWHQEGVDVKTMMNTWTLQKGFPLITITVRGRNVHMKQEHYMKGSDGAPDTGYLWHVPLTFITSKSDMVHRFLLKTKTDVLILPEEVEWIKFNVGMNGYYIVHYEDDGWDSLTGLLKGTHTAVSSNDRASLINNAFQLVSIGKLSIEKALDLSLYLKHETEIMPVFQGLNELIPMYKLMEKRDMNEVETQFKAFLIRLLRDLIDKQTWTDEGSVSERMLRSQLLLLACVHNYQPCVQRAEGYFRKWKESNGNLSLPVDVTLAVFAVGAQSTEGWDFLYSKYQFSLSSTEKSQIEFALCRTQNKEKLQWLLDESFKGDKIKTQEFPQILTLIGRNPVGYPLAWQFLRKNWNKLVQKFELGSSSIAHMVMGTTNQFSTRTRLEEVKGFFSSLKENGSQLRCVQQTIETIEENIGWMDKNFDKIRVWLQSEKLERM

Activity change, negative = inhibition, inactive:
Cc1c(O)ccc2c(CN3CCN(Cc4ccccc4)CC3)cc(=O)oc12 145%
COc1cccc(CN(C)Cc2cc(=O)oc3cc(O)c(Cl)cc23)c1 187%
O=C(O)c1cccc(NC(=O)c2ccccc2NC(=O)c2cccc([N+](=O)[O-])c2)c1 110% [at 5.6 µM]
C[C@H](CO)N1C[C@H](C)[C@H](CN(C)C)Oc2c(NC(=O)Nc3ccc(C(F)(F)F)cc3)cccc2C1=O 61.3% [at 5.6 µM]
COc1ccc(CN(C)C[C@H]2OCCCC[C@H](C)Oc3ccc(NS(=O)(=O)c4cccs4)cc3C(=O)N([C@H](C)CO)C[C@H]2C)cc1 14.9%
O=C(C[C@@H]1CC[C@@H]2[C@H](COC[C@@H](O)CN2C(=O)Cc2ccccc2)O1)NC1CCC1 36.4%
C[C@H](CO)N1C[C@H](C)[C@@H](CN(C)C)Oc2c(NC(=O)Nc3ccc(C(F)(F)F)cc3)cccc2C1=O 64.7%
C[C@@H]1CCCCO[C@@H](CN(C)C)[C@H](C)CN([C@@H](C)CO)C(=O)c2cc(NS(=O)(=O)c3ccc(Cl)cc3)ccc2O1 22.3%
CCc1cc(=O)oc2c(CNCc3ccccc3F)c(O)c(Cl)cc12 29.9% [at 5.6 µM]
Cn1cnc(Sc2ncnc3nc[nH]c23)c1[N+](=O)[O-] -15.1%
CC(Sc1nnc(-c2cccnc2)n1C)C(=O)N1CCOCC1 (stereo not drawn) -6.46%
COc1ccc(CN(C)C[C@H]2Oc3ccc(NS(=O)(=O)c4ccc(C)cc4)cc3C(=O)N([C@@H](C)CO)C[C@@H]2C)cc1 20.6%
COc1ccc(S(=O)(=O)NC[C@@H]2CC[C@H]3[C@H](CN3Cc3cc(F)ccc3F)O2)cc1 36.2%
C[C@H](CO)N1C[C@H](C)[C@H](CN(C)S(=O)(=O)c2ccccc2)Oc2ccc(NC(=O)CCN3CCOCC3)cc2C1=O 13.5%
C[C@@H]1CCCCO[C@@H](CN(C)Cc2ccc(C(=O)O)cc2)[C@H](C)CN([C@@H](C)CO)C(=O)c2cc(NS(=O)(=O)c3ccc(Cl)cc3)ccc2O1 53.6%
CCCC#Cc1ccc(CC[C@H]2O[C@H]3CC[C@H](CO)O[C@H]3C[C@@H]2NC(=O)CN2CCOCC2)cc1 8.84%
O=C(O)c1ccccc1NS(=O)(=O)c1cccc(NS(=O)(=O)c2cc(Br)ccc2Br)c1 -22.3%
CS(=O)(=O)N(CC(=O)N1CCOCC1)c1cccc(Cl)c1 -6.98%
CCn1c(SCC(=O)NC2CCCCC2)nc2ccccc2c1=O -8.12%
CC(=O)Oc1ccc(-c2cc3c(OC(C)=O)cc(OC(C)=O)cc3oc2=O)cc1 13.7% [at 2.6 µM]
O=C(CN1CCN(S(=O)(=O)N2CCOCC2)CC1)Nc1ccc(Cl)c(Cl)c1 11.9%
COc1ccc2c3c([nH]c2c1)[C@@H](CO)N(Cc1cc(F)ccc1F)CC31CN(C(=O)CN(C)C)C1 35.7%
CNC[C@H]1Oc2c(NC(=O)Nc3ccc(F)cc3)cccc2C(=O)N([C@@H](C)CO)C[C@@H]1C 40%
CN(CC(=O)Nc1ccccc1C(F)(F)F)C(=O)CSc1nnc(-c2ccncc2)n1C 14.9%
Cc1ccc(NC(=O)C2CCCN2C(=O)c2cccs2)c(C)c1 (stereo not drawn) -10.6%
Cc1cc(C)cc(N2CC(c3nc4ccccc4n3C)CC2=O)c1 (stereo not drawn) -5.2%
CN(CC(=O)Nc1cccc(F)c1)C(=O)CCc1nc2ccccc2c(=O)[nH]1 8.54%
CN(C)C(=O)[C@H]1[C@H](CO)[C@H]2Cn3c(cccc3=O)[C@@H]1N2CC1CCCC1 31.6%
C[C@@H]1CN([C@H](C)CO)C(=O)c2cccc(NC(=O)Nc3ccc(C(F)(F)F)cc3)c2O[C@@H]1CN(C)C 40.4%
Cn1c(=O)[nH]c(=O)c2c1[nH]c(=S)n2Cc1ccccc1 -25%
COc1cc2cc(C(=O)N3CCN(Cc4ccc5c(c4)OCO5)CC3)c(=O)oc2cc1OC 52.3% [at 5.6 µM]
CC(C)C(NC(=O)CCNC(=O)c1ccc([N+](=O)[O-])cc1)c1nc2ccccc2[nH]1 (stereo not drawn) 1.84%
CN(C(=O)CSc1nnc(C(F)(F)F)n1C)c1c(N)n(Cc2ccccc2)c(=O)[nH]c1=O 6.68%
CC1CN(Cc2cc(=O)oc3cc(O)c(Cl)cc23)CC(C)O1 (stereo not drawn) 86.2% [at 5.6 µM]
C[C@H](CO)N1C[C@H](C)[C@@H](CN(C)C(=O)Nc2ccccc2)Oc2ccc(NC(=O)Nc3cccc4ccccc34)cc2C1=O 8.85%
COc1ccc(CN(C)C[C@@H]2Oc3c(NC(=O)NC4CCCCC4)cccc3C(=O)N([C@H](C)CO)C[C@H]2C)cc1 17.6%
COc1ccc2c3c([nH]c2c1)[C@H](CO)NCC31CN(Cc2cc(F)ccc2F)C1 19.8%
Cc1noc(C)c1NC(=O)N(C)C[C@H]1Oc2c(NC(=O)Nc3ccc(F)cc3)cccc2C(=O)N([C@@H](C)CO)C[C@H]1C 37.4%
